Results as given in paper PMC7862700, “An all-to-all approach to the identification of sequence-specific readers for epigenetic DNA modifications on cytosine”.

Legend:
Test in all cases: DAPPL (digital affinity profiling via proximity ligation, sequencing); 10 mM Tris-HCl pH 7.5, 50 mM NaCl, 1 mM DTT, 4% glycerol, room temperature, 30 min; GST-TFs on glutathione beads, 16-mer random dsDNA library, 0.1% formaldehyde crosslink after washing; high values mean tight binding
Conditions in all cases: protein: recombinant; tags: N-terminal GST; dsDNA, one strand shown
[1] = molecular target: ETV1 (Homo sapiens, UniProt P50549 1-477)
Chain of ETV1 (P50549 whole entry, the tested form may be a part): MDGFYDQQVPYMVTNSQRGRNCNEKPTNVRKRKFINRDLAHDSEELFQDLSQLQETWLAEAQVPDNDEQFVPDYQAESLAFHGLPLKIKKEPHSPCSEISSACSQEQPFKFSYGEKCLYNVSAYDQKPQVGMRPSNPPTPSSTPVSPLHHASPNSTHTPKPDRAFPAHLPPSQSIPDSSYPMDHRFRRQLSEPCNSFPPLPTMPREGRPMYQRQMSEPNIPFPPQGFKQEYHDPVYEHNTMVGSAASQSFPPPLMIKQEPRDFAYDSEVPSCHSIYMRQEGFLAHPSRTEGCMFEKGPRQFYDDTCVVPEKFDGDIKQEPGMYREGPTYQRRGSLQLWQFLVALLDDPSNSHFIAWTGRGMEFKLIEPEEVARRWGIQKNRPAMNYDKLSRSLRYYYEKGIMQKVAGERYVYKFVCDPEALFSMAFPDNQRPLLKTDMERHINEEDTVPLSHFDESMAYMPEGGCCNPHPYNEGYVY
How it was run: (§1)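 GST fusions of human transcription factors were expressed in yeast and captured with glutathione beads. Once given DNA barcodes and pooled alongside a tag-only sample, they were incubated for 30 min at room temperature with 200 nmole of a random double-stranded 16-mer DNA library in Tris/NaCl/DTT/glycerol buffer, then washed, crosslinked (0.1% formaldehyde), proximity-ligated, PCR-amplified and sequenced on an Illumina NextSeq500. The binding signal of each hexamer is its read frequency for a factor divided by its frequency for the tag-only sample.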

[2] = molecular target: T1, ERF (Homo sapiens, UniProt P50548 1-548)
T1 sequence: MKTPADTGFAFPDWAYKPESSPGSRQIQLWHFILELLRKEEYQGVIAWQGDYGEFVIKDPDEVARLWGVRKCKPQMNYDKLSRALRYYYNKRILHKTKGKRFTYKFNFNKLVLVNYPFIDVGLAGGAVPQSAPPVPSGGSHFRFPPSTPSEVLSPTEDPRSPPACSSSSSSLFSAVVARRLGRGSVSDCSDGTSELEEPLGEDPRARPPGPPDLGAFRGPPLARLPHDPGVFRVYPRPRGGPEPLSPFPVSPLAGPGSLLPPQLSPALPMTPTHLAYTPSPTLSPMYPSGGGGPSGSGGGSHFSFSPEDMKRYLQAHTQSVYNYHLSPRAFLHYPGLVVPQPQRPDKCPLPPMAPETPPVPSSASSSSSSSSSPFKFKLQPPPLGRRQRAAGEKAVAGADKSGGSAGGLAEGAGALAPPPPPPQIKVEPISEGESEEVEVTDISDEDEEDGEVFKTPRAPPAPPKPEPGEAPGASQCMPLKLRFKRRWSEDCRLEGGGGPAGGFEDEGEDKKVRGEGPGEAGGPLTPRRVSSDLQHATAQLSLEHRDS
How it was run: as §1

[3] = molecular target: T2, ETV3L (Homo sapiens, UniProt Q6ZN32 1-361)
T2 sequence: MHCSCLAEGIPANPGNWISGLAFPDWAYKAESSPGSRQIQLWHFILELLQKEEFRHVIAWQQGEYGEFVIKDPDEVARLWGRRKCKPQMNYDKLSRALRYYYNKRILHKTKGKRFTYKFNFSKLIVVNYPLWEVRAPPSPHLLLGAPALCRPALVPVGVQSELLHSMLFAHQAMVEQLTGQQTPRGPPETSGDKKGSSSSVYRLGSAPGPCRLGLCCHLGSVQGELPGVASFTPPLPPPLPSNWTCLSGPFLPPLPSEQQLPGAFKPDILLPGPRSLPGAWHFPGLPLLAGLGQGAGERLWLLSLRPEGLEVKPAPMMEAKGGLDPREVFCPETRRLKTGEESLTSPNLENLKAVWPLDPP
How it was run: as §1

[4] = molecular target: T3, ETS2 (Homo sapiens, UniProt P15036 1-469)
T3 sequence: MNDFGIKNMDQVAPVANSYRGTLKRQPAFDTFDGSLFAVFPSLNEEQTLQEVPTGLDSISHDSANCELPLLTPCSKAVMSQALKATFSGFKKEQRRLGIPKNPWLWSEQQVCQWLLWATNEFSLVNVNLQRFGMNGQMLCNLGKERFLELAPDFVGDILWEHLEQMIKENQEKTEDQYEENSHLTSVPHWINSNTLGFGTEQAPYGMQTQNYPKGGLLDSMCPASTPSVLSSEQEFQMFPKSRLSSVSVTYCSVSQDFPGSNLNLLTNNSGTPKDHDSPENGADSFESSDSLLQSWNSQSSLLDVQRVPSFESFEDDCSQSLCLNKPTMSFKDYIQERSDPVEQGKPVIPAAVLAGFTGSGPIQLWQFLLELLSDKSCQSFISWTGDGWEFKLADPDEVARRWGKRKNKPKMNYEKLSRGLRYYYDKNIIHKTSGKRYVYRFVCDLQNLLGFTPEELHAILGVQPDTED
How it was run: as §1

[5] = molecular target: T4, SPDEF (Homo sapiens, UniProt O95238 1-335)
T4 sequence: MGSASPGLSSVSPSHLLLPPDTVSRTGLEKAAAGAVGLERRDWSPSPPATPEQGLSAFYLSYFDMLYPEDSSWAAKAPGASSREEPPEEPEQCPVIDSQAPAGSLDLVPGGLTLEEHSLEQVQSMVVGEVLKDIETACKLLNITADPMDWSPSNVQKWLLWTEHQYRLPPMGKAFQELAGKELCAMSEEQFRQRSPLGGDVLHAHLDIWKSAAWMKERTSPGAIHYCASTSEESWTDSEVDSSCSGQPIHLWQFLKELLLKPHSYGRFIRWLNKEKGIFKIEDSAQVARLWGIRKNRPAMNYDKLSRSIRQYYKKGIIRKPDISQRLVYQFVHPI
How it was run: as §1

[6] = molecular target: T5, ETV7 (Homo sapiens, UniProt Q9Y603 1-341)
T5 sequence: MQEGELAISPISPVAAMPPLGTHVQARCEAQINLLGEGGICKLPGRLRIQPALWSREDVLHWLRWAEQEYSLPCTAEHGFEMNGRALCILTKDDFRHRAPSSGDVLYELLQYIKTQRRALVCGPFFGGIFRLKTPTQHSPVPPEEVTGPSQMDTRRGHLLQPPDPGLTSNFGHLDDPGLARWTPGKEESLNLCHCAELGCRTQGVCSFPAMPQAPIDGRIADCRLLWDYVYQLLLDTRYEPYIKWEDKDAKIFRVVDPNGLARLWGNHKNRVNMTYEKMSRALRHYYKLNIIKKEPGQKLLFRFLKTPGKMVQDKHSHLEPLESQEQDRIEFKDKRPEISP
How it was run: as §1

[7] = molecular target: T6, ELF5 (Homo sapiens, UniProt Q9UKW6-2 1-255)
T6 sequence: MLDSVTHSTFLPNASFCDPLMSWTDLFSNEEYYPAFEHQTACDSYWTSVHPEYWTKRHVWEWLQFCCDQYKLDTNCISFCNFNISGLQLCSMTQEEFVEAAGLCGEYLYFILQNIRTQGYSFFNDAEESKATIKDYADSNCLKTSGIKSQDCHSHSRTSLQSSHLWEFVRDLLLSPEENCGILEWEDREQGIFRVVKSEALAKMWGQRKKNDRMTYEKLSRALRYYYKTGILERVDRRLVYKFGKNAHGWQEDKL
How it was run: as §1

[8] = molecular target: T7, ETV3 (Homo sapiens, UniProt P41162-2 1-143)
T7 sequence: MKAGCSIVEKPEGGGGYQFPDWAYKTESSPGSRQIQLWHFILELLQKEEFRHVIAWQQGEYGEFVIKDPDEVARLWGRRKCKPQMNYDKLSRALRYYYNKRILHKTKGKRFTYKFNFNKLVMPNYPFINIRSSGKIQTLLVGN
How it was run: as §1

[9] = molecular target: ETV6 (Homo sapiens, UniProt P41212 1-452)
Chain of ETV6 (P41212 whole entry): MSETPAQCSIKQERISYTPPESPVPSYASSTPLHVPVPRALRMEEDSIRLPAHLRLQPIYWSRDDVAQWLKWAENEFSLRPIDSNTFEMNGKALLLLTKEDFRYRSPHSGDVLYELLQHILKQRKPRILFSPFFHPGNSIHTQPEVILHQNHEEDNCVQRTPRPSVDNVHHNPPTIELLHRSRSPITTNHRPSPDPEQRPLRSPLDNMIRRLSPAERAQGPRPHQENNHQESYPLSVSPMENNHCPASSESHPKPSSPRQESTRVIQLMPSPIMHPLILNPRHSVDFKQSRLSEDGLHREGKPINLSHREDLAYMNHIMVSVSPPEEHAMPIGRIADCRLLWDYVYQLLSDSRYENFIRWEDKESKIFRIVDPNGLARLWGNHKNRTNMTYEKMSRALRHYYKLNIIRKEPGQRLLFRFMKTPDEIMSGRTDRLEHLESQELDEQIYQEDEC
How it was run: as §1

AATTGA
binding signal [1]: 1.21 fold enrichment (6-mer frequency, TF over GST control)
binding signal [2]: 1.24 fold enrichment (6-mer frequency, TF over GST control)
binding signal [3]: 1.13 fold enrichment (6-mer frequency, TF over GST control)
binding signal [4]: 1.26 fold enrichment (6-mer frequency, TF over GST control)
binding signal [5]: 1.15 fold enrichment (6-mer frequency, TF over GST control)
binding signal [6]: 1.28 fold enrichment (6-mer frequency, TF over GST control)
binding signal [7]: 1.21 fold enrichment (6-mer frequency, TF over GST control)
binding signal [8]: 1.17 fold enrichment (6-mer frequency, TF over GST control)
binding signal [9]: 1.19 fold enrichment (6-mer frequency, TF over GST control)
